From article PMC13541613, “GHT-SELEX demonstrates unexpectedly high intrinsic sequence specificity and complex DNA binding of many human transcription factors”

What was measured:
Test in all cases: HT-SELEX; 20 mM HEPES pH 7, 140 mM KCl, 5 mM NaCl, 1 mM K2HPO4, 2 mM MgSO4, 100 uM EGTA, ZnSO4, 0.1% Tween20; room temperature, 1 h; high values mean tight binding
Settings in all cases: protein: ivt; tags: eGFP (N-terminal); dsDNA, one strand shown
ZNF721 full-length = ZNF721 full-length (Homo sapiens, UniProt Q8TF20-2 1-923)
Sequence of ZNF721 full-length (Q8TF20 other isoform, or with tags, fused parts or gaps): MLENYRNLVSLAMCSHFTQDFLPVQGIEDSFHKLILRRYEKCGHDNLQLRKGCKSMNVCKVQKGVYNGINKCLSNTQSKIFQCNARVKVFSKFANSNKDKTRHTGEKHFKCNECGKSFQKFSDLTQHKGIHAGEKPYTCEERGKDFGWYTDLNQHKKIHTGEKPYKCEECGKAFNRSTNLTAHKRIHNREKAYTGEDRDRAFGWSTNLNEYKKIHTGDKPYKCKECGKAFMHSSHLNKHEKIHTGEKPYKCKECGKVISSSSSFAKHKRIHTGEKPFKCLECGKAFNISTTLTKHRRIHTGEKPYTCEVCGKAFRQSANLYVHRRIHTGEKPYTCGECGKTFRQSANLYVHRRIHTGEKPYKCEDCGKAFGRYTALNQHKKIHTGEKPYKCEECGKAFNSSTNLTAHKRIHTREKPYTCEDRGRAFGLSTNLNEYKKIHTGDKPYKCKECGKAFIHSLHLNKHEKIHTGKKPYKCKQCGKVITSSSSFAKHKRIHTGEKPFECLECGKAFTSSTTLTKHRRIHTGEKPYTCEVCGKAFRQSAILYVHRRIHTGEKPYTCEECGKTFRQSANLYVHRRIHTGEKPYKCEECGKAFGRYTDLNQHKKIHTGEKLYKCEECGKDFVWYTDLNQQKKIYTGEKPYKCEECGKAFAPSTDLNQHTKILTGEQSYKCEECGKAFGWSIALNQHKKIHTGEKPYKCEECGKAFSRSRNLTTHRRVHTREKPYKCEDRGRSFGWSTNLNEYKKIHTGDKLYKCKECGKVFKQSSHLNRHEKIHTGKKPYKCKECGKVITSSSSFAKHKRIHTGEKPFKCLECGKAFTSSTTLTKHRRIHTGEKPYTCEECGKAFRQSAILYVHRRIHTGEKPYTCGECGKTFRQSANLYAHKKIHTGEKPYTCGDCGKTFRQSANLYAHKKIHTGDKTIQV
How it was run: (§1)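 Full-length or DNA-binding-domain forms of a tagged transcription factor were produced in HEK293 lysate or cell-free extract and immobilised on beads. Incubation with a randomized 40-base DNA library ran for 1 h at room temperature in HEPES/KCl low-stringency buffer with Tween20, after which bound DNA was washed, heat-eluted, PCR-amplified over successive cycles and Illumina-sequenced. Binding strength is given as the relative k-mer count in selected reads, higher for tighter binding.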

ZNF721 DBD1 = ZNF721 DBD1 (Homo sapiens, UniProt Q8TF20-2 29-461)
Sequence of ZNF721 DBD1 (Q8TF20 17-449): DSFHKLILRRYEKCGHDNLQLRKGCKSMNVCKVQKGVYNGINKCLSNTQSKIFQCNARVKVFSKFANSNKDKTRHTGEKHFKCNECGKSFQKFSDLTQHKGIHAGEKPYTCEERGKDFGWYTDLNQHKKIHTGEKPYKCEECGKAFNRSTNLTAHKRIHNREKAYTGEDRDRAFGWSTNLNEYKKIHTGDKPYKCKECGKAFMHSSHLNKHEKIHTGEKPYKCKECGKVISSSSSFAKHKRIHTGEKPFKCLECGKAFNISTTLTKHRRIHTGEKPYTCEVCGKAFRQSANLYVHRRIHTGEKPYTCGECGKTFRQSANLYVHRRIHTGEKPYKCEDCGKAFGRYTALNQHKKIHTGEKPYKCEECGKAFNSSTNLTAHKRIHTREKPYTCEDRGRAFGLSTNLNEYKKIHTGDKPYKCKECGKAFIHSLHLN
How it was run: as §1

ZNF721 DBD2 = ZNF721 DBD2 (Homo sapiens, UniProt Q8TF20-2 395-923)
Sequence of ZNF721 DBD2 (Q8TF20 383-911): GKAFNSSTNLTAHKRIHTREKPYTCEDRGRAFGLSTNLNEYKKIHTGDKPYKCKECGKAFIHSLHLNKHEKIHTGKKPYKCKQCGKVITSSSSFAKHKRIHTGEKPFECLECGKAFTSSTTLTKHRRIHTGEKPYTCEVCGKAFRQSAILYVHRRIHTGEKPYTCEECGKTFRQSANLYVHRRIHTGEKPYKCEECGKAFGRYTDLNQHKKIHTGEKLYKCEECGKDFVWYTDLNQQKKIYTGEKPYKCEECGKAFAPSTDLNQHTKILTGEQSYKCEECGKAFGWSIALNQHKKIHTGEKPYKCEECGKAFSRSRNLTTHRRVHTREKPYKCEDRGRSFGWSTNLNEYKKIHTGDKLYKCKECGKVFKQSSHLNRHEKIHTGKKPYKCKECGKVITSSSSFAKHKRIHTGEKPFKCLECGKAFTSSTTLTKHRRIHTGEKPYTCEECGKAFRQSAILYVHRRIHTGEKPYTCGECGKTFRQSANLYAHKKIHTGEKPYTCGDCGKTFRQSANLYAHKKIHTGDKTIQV
How it was run: as §1

Sequence	binding signal (ZNF721 full-length)	binding signal (ZNF721 DBD1)	binding signal (ZNF721 DBD2)
ACCCCCACAC	0.108 relative 10-mer count	0.00312 relative 10-mer count	0.00527 relative 10-mer count
CCGCACCCCC	0.152 relative 10-mer count	0.00569 relative 10-mer count	0.00156 relative 10-mer count
CCCCACCCCG	0.186 relative 10-mer count	0.00784 relative 10-mer count	0.00384 relative 10-mer count
ACCCCATCCC	0.102 relative 10-mer count	0.00367 relative 10-mer count	0.0024 relative 10-mer count
CCAAAAAACA	0.16 relative 10-mer count	0.00174 relative 10-mer count	0.185 relative 10-mer count
AAGCGTCTCC	0.163 relative 10-mer count	0.084 relative 10-mer count	0.0107 relative 10-mer count
AGCATCTCCA	0.132 relative 10-mer count	0.0129 relative 10-mer count	0.121 relative 10-mer count
AGGGGTGGGG	0.2 relative 10-mer count	0.00968 relative 10-mer count	0.00372 relative 10-mer count
CCCCACGCCC	0.235 relative 10-mer count	0.00853 relative 10-mer count	0.00395 relative 10-mer count
CCTCCTCCCC	0.169 relative 10-mer count	0.00881 relative 10-mer count	0.00527 relative 10-mer count
CCACCCAGCC	0.102 relative 10-mer count	0.00294 relative 10-mer count	0.00264 relative 10-mer count
CCCCCCCCGC	0.151 relative 10-mer count	0.00399 relative 10-mer count	0.0024 relative 10-mer count
AACAAAAAAG	0.106 relative 10-mer count	0.00927 relative 10-mer count	0.0439 relative 10-mer count
CCCTACCCCC	0.153 relative 10-mer count	0.0083 relative 10-mer count	0.00587 relative 10-mer count
CGCACCACCC	0.108 relative 10-mer count	0.00381 relative 10-mer count	0.00695 relative 10-mer count
ATCCCCACCC	0.114 relative 10-mer count	0.00459 relative 10-mer count	0.00515 relative 10-mer count
CGACCCCCCC	0.113 relative 10-mer count	0.00427 relative 10-mer count	0.0018 relative 10-mer count
CCACCACGCC	0.105 relative 10-mer count	0.00316 relative 10-mer count	0.00587 relative 10-mer count
AGGGGGGTGG	0.157 relative 10-mer count	0.00835 relative 10-mer count	0.00407 relative 10-mer count
GGGGGGGGGA	0.116 relative 10-mer count	0.00486 relative 10-mer count	0.00192 relative 10-mer count
CCCCGTCCCC	0.212 relative 10-mer count	0.00789 relative 10-mer count	0.00192 relative 10-mer count
ACCCCACCGC	0.106 relative 10-mer count	0.00408 relative 10-mer count	0.00336 relative 10-mer count
CCCCACCATC	0.111 relative 10-mer count	0.00477 relative 10-mer count	0.00563 relative 10-mer count
CAAAAAAAAA	0.226 relative 10-mer count	0.0215 relative 10-mer count	0.0886 relative 10-mer count
CCCACCCGCC	0.216 relative 10-mer count	0.00794 relative 10-mer count	0.00539 relative 10-mer count
CGCCACCCAC	0.123 relative 10-mer count	0.0056 relative 10-mer count	0.00372 relative 10-mer count
CCCTCCCCTC	0.142 relative 10-mer count	0.00679 relative 10-mer count	0.0129 relative 10-mer count
AAAAGCTGCA	0.114 relative 10-mer count	0.0533 relative 10-mer count	0.00312 relative 10-mer count
AAAAAGCAGT	0.497 relative 10-mer count	0.0214 relative 10-mer count	0.383 relative 10-mer count
CCACCCCCCG	0.179 relative 10-mer count	0.00628 relative 10-mer count	0.0024 relative 10-mer count
